Hits are enriched below; roughly 4.8% of the tested compounds scored in any of these assays.
ssDAF12 agonist: activators of S. stercoralis DAF-12 nuclear receptor. HEK293 ssDAF-12/GRIP1 lit1-tk-luc reporter, luminescence; % of 3 µM dafachronic acid response. activation, % at 6.8 µM. 370,000 compounds, 1% hits. AID 652126;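 active = activation above the mean over all tested compounds plus 3 SD, cut at about 0.9% in these data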;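 also: 0% = DMSO-only wells and 100% = 3 µM delta7-dafachronic acid wells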
DAX1 inh-1: DAX1 (NR0B1) inhibition, primary screen. HEK293T StAR-luciferase reporter, SF-1/DAX-1 repression relief. inhibition, % at 6.8 µM. 370,000 compounds, 1.1% hits;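 active = inhibition above the mean over all tested compounds plus 3 SD, cut at about 3.6% in these data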;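 also: 0% = DAX-1 cells with DMSO and 100% = cells lacking DAX-1 with DMSO; higher inhibition means more luminescence from relief of DAX-1 repression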
SMARCA2 act: SMARCA2 function activation, primary screen. MG213 cells, MMTV-luciferase reporter, dexamethasone, overnight. activation, % at 9.1 µM. 370,000 compounds, 1% hits. AID 652017; in the data active = activation above about 7.8%;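 also: 0% = vehicle wells and 100% = reference activator wells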
DAX1 inh-2: NR0B1 (DAX1) inhibition | P51843 | HEK293 Gal4-DAX1 luciferase reporter, luminescence | inhibition, % at 6.75 µM | 340,000 compounds, 0.99% hits;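 active = inhibition above the mean over all tested compounds plus 3 SD, cut at about 4.2% in these data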;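 also: 0% = DAX1-transfected cells with DMSO and 100% = empty-vector control cells with DMSO; inhibition shows as a rise in luminescence from relieved DAX1 repression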
hcDAF-12 act: activates DAF-12 receptor from parasite H. contortus; HEK293 hcDAF-12 lit1-tk-luc reporter, luminescence; 0% DMSO, 100% Δ7-dafachronic acid; activation, % at 6.8 µM; 370,000 compounds, 1.4% hits; AID 652067;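 active = activation above the mean of all tested compounds plus 3 SD, cut at about 5.5% in these data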;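 also: 100% = response to 3 µM Δ7-dafachronic acid high control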
hgDAF-12 ag: agonists of H. glycines DAF-12 nuclear receptor | HEK293 GAL4-hgDAF12 UAS-luciferase reporter, agonist luminescence; normalized to butyrate control | activation, % at 6.8 µM | 370,000 compounds, 1.8% hits;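 active = activation above a cutoff set at the mean of all screened compounds plus 3 SD, cut at about 10% in these data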;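 also: 0% = DMSO wells and 100% = sodium butyrate wells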
LXR ag: counter-screen for hcDAF-12 agonists: agonists of human LXR-beta | shares compounds with hcDAF-12 act | HEK293 Gal4-LXR tk-luc reporter, luminescence, 24 h; normalized: DMSO 0%, positive control 100% | activation, % at 6.8 µM | 3,400 tested, under 10 active | AID 743027;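 active = mean percent activation of the reporter above a cutoff set as the average over tested compounds plus their standard deviation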
Target sequence (P55055 whole entry, looked up, the tested form may be a part): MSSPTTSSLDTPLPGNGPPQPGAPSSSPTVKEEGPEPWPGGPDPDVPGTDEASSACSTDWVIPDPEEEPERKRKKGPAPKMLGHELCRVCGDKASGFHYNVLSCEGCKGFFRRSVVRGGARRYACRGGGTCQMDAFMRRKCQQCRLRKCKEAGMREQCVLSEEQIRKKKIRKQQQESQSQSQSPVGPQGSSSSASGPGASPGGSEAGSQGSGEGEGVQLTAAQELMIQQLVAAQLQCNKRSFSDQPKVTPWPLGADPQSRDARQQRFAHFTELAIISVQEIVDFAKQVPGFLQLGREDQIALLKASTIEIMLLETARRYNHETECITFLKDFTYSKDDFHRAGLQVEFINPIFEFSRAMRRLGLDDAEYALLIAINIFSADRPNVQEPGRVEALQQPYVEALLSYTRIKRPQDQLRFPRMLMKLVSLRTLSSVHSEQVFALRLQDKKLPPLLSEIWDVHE
hcDAF12 ag: confirmation of H. contortus DAF-12 agonists. shares compounds with hcDAF-12 act. HEK293 hcDAF-12 lit1-tk-luc reporter, luminescence; % of Δ7-dafachronic acid response. activation, % at 6.8 µM. 3,400 compounds, 61% hits. AID 743032;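 active = mean activation across triplicate tests above the threshold derived from the earlier primary screen, cut at about 5.5% in these data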;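 also: 0% = DMSO only wells and 100% = 3 µM Δ7-dafachronic acid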
* marks the source's active call; other numbers are inactive results; · = no result shown.

SMILES	ssDAF12 agonist	DAX1 inh-1	SMARCA2 act	DAX1 inh-2	hcDAF-12 act	hgDAF-12 ag	LXR ag	hcDAF12 ag
Cc1c(C(=O)NCC2CCCO2)oc2ccc(S(=O)(=O)N3CCCC3)cc12 (stereo unspecified)	-1	-1	-3	1	0	-1	·	·
Cn1cc(CCOCc2ccccc2)c2ccccc21	0	2	4	·	3	6	·	·
O=C(OCc1cn(Cc2cccc(F)c2)nn1)N1CCCCC1	-1	0	-1	·	-2	-2	·	·
Cc1ccc(/C=C(\C#N)C(=O)NC(C)C)o1	-1	0	-1	1	-2	0	·	·
Cc1ccccc1C(=O)N[C@H](C(=O)N1CCC[C@H]1C(=O)NC1CCCC1)C1CCCCC1	-1	-2	2	·	-1	-1	·	·
CCSc1nc2ccccc2[nH]1	-1	0	-2	2	1	0	·	·
O=S(=O)(Nc1ccn(-c2ccccc2)n1)c1ccc(Br)cc1	-1	2	6	0	7.3*	5	0	4
OC(COCc1ccccc1)CN1CCc2ccccc2C1 (stereo unspecified)	-1	0	-1	0	-1	1	·	·
COC(=O)[C@]12C[C@H](CC(=O)NCc3cccc(C(F)(F)F)c3)C(=O)N(Cc3ccco3)C1=C[C@H](C1CCCC1)O[C@@H]2C	0	-2	-3	·	-3	-3	·	·
N#C/C(=C\c1ccc(OCCN2CCOCC2)cc1)C(=O)Nc1ccccc1	-1	-1	4	1	-1	-1	·	·
Nc1cccc(CCc2nc3cc4ccccc4cc3[nH]2)c1	0	0	6	2	12*	12*	1	8.7*
CN1C2=N[C@@H](c3ccccc3)CC(=O)N2/C(=C\c2ccccc2)[C@H]1c1ccccc1	-1	·	·	·	-1	1	·	·
Cn1c(C=O)c(-c2ccc3cc[nH]c3c2)c2ccccc21	0	0	0	3	7.7*	4	0	5
COC(=O)c1cc2c(c3c4cc(OC)ccc4n(S(=O)(=O)c4ccc(OC)cc4)c13)C(=O)N(Cc1ccc(C(F)(F)F)cc1)C2	-1	1	0	·	1	0	·	·
CN(C)c1ccc(P(=O)(Nc2ccc([N+](=O)[O-])cc2)N2CCOCC2)c(NC(=O)c2cccs2)c1 (stereo unspecified)	0	0	1	1	8.0*	3	0	5
Cc1cccc(/C=N\NC(=O)c2csnn2)c1	0	2	5	1	5	9	·	·
CS(=O)(=O)N1CCC(C(=O)NCC2COc3ccccc3O2)CC1 (stereo unspecified)	-1	0	-1	·	-2	-1	·	·
Cc1csc(-c2ccc3cc(Cl)cc(Cl)c3n2)n1	0	1	-2	·	10*	2	1	11*
O=C(Nc1ccccc1F)c1ccn[nH]1	-1	1	2	3	-1	6	·	·
CCC(=O)Nc1ccc(C(=O)N/N=C/c2ccccc2[N+](=O)[O-])cc1	-1	1	-2	-1	-1	5	·	·
COc1ccccc1C(=O)Nc1nnc(-c2ccccc2)s1	1.2*	0	4	1	6.8*	9	0	8.5*
CCCn1c(=O)c2ccccc2n2c(SCc3nc4ccccc4s3)nnc12	1.1*	3.7*	3	1	9.5*	8	1	7.3*
COc1cccc(-n2c(SCC(=O)N3CCCCC3)nc3c([nH]c4ccccc43)c2=O)c1	0	1	-3	0	7.0*	2	0	4
O=C(NNc1ccccc1Br)C(=O)n1ccc2ccccc21	0	0	-1	0	7.6*	1	0	2
N#Cc1ccc(/C=C2\CC3(OC(=O)c4ccc(Cl)cc4)CCCN2C3)cc1 (stereo unspecified)	-1	0	-4	·	-2	0	·	·
SMILES	ssDAF12 agonist	DAX1 inh-1	SMARCA2 act	DAX1 inh-2	hcDAF-12 act	hgDAF-12 ag	LXR ag	hcDAF12 ag
O=C(Nc1ccc(F)cc1)c1nsc(Cl)c1Cl	2.8*	2	7	3	9.7*	11*	1	11*
O=C(Nc1ccc(F)cc1Cl)C1CCCN1S(=O)(=O)c1cccc2cccnc12 (stereo unspecified)	-2	-2	-4	·	-4	1	·	·
CCCCCCCCN1C(=O)[C@@H](CC(=O)NCc2cccs2)C[C@@]2(C(=O)OC)C1=C[C@H](COCc1ccccc1)O[C@@H]2C	1	0	-2	·	-2	0	·	·
NNC(=O)c1ccc(COc2ccc3ccccc3c2)o1	-1	0	-4	-1	2	6	·	·
COCCN(C(=O)c1cc(-c2ccncc2)nc2ccccc12)c1c(N)n(CC(C)C)c(=O)[nH]c1=O	-1	1	2	0	2	1	·	·
O=C(CN1CCN(Cc2ccccc2)CC1)N/N=C\c1ccccc1[N+](=O)[O-]	0	0	3	·	1	-2	·	·
COc1ccccc1/C=C/C=N/n1c(-c2cc(C)[nH]n2)n[nH]c1=S	0	1	-2	0	-2	-2	·	·
C/C(=N\Nc1ccccc1[N+](=O)[O-])c1ccccc1O	0	0	5	4.4*	6.9*	6	1	14*
COC(=O)[C@H](CC(C)C)N(CCc1cn(Cc2ccccc2)nn1)S(=O)(=O)c1ccccc1Br	-1	-1	0	·	-2	-3	·	·
O=C1CCC[C@H]2C[C@H](NCc3ccc(Br)cc3)CC[C@]23CCCN13	0	·	·	·	3	0	·	·
C/C(=N/N=C(/C)c1cccs1)c1cccs1	1.1*	1	2	6.1*	8.3*	16*	1	11*
O=C(CSc1ccccn1)Nc1ccc2c(c1)C(=O)c1ccccc1C2=O	0	-1	4	0	6.8*	9	1	5
Cc1cccc(C(=O)NNC(=O)/C=C/C(=O)O)c1	1	1	4	1	8.6*	6	0	5
C=CCn1c(SCC(=O)N2CCN(c3ccccc3)CC2)nc2c([nH]c3ccccc32)c1=O	0	1	0	3	9.4*	2	0	4
O=C(N/N=C/c1c[nH]c2ccccc12)c1cccc([N+](=O)[O-])c1	0	-1	-4	0	10*	2	0	6.7*
COc1ccc(-n2c(SCC(=O)Nc3ccc(C(N)=O)cc3)nc3c([nH]c4ccccc43)c2=O)cc1OC	0.9*	3	-3	0	9.7*	-2	0	8.8*
